Only a selection was taken, and hits are over-represented in it overall.
TTR transcr act – TTR transcription activation, primary screen. SH-SY5Y TTR promoter Gaussia luciferase, luminescence; 100% = recombinant luciferase protein wells. activation, % at 16.7 µM. AID 1117267. 92,000 compounds, 1.3% hits;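 active = activation above the mean of all tested compounds plus 3 SD, cut at about 9.5% in these data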;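 note: cells exposed to compounds for one day before reading; 0% = median of all test compound wells on the plate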
HuH7 TTR inh – HuH7 TTR transcription inhibition, counter-screen; HuH7 TTR promoter-Gaussia luciferase reporter, luminescence; inhibition, % at 16.7 µM; shares compounds with TTR transcr act; AID 1117279; 1,100 compounds, 4% hits;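 active = average inhibition above the solvent-only control wells' mean plus 3 SD, cut at about 15% in these data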;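 note: 0% = cells with DMSO only and 100% = cells with inhibitor control FD; inhibitors lower well luminescence so higher value means more inhibition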
TTR up confirm – confirmation of human transthyretin transcription activators; shares compounds with TTR transcr act; SHSY5Y TTR promoter Gaussia luciferase, luminescence; 100% = purified Lucia enzyme wells, no cells; activation, % at 16.7 µM; 1,100 tested, under 10 active; AID 1117280;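 active = mean activation above a set limit taken from the earlier primary screen, cut at about 11% in these data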;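 note: 0% = DMSO-treated cells and 100% = recombinant Lucia luciferase without cells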
* hit, by the source's call.

SMILES	TTR transcr act	others
CC(C)(C)NC(=O)CCCSc1nc2ccccc2s1	-1
Cc1ccc(OCCOc2c(Cl)cc(Cl)cc2Cl)c([N+](=O)[O-])n1	2
CCCCCn1nnnc1C1(C)Cn2nccc2C(=O)N1Cc1ccco1 (centres undefined)	2
CCC[C@H]1[C@@H](OC(=O)NCc2cccc(Cl)c2)CC[C@@]23CCCN2C(=O)CCC[C@@H]13	-2
CCC[C@H]1[C@@H](NC(=O)c2ccc(OC)cc2)CC[C@@]23CCCN2C(=O)CCC[C@@H]13	2
O=C(O)CCC(=O)N1CCN(S(=O)(=O)c2cccs2)CC1	4
Cc1ccc(C)c(S(=O)(=O)N2CCCOC2CNC(=O)C(=O)NCc2ccncc2)c1 (centres undefined)	1
CC(C)(N[C@@H](Cc1ccccc1)C(=O)NCC(c1ccccc1)c1ccccc1)C(=O)NC1CCCCC1	-2
C=CC1CN2CCC1CC2C(O)c1ccnc2ccc(OC)cc12 (centres undefined)	13*	HuH7 TTR inh=-8;TTR up confirm=3
CCc1ccc(C(=O)C(C)OC(=O)CNS(=O)(=O)c2ccc(C)cc2)cc1 (centres undefined)	-1
COc1ccc2[nH]cc(C(=O)CN3CCC(C)CC3)c2c1	0
COC(=O)[C@]12C[C@H](CC(=O)NCc3ccccc3)C(=O)N(Cc3ccc4c(c3)OCO4)C1=C[C@H](C(C)C)O[C@@H]2C1CC1	1
COC(=O)[C@]12C[C@H](CC(=O)N3CCN(C(=O)C4CC4)CC3)C(=O)N(CCc3ccc(OC)c(OC)c3)C1=C[C@H](C(C)C)O[C@@H]2C1CC1	6
C[C@@H]1CN([C@@H](C)CO)C(=O)CCCn2cc(nn2)CO[C@H]1CN(C)S(=O)(=O)c1cccc(C#N)c1	-2
CCc1nnc(NC(=O)CSc2nnc(-c3ccccc3O)n2CC)s1	22*	HuH7 TTR inh=-14;TTR up confirm=1
c1ccc(C2CCC3(CC2)CCC3NCc2cccs2)cc1 (centres undefined)	1
COC(=O)[C@@]12CCCCC3=C1N(CCC3)C(=O)[C@H]2CC(=O)NCC1CCCCC1	0
COC(=O)C1CN(CCO)CCS(=O)(=O)N1Cc1cn(Cc2ccc(C)cc2)nn1 (centres undefined)	0
COC(=O)c1ccc2nccnc2c1	0
Cc1ccc(F)cc1NC(=O)c1cccc2nccnc12	-2
COc1ccc(Cc2nc3ccc(C(=O)N4CCCC4)cc3o2)cc1	-1
CCOC(=O)c1cc(/C(C)=N/OC(=O)c2ccc(Cl)cc2)on1	9.8*	HuH7 TTR inh=-8;TTR up confirm=-1
Nc1[nH]c(C(=O)c2ccccc2)c(-c2ccc(Cl)cc2)c1C(=O)NCCC1=CCCCC1	0
CC(C)(C)[C@@H]1/C(=C/C2CC2)N2C(=O)C[C@@H](c3ccccc3)N=C2N1Cc1ccc2c(c1)OCO2	-2
O=C(NCc1ccccn1)[C@@H]1CCCN1C(=O)[C@@H]1CCCN1C(=O)c1cccc(Cl)c1	0
SMILES	TTR transcr act	others
Cc1ccc(-c2c(NC(=O)Nc3ccc(F)cc3)nc3ncccn23)cc1	-2
OCCNc1c2ccccc2nc2ccccc12	16*	HuH7 TTR inh=-48;TTR up confirm=15*
C[C@H]1[C@@H](NCc2ccccc2)CC[C@@]23CCCN2C(=O)CCC[C@@H]13	1
Fc1ccc(Cn2ccc3ccc(-c4ccc5ccn(Cc6ccc(F)cc6)c5c4)cc32)cc1	8
COc1cc(SC)ccc1C(=O)NCCNC(=O)c1nonc1N	14*	HuH7 TTR inh=-28;TTR up confirm=0
COc1ccc([C@H]2C[C@H](O)[C@@H](n3cc(C4CC4)nn3)CN2C(=O)c2cccs2)cc1	1
COc1ccc(Cn2cc(COC(=O)N3CCCC3)nn2)cc1	0
COc1ccccc1CNC(=O)c1cc(-c2ccccc2C)nn1CC1CC(c2cccnc2)=NO1 (centres undefined)	-3
O=C(Nc1ccc(F)cc1)OC1CC2CC1[C@H]1CCCCN1[C@H]2Cc1ccccc1 (some centres undefined)	4
C#CCN1C(=O)[C@]2(NCCc3c2[nH]c2ccc(OC)cc32)c2ccccc21	1
COc1ccc(/C=N/NC(=O)c2cc(C34CC5CC(CC(C5)C3)C4)[nH]n2)cc1OC	5
Cc1ccc(-c2cc(C(=O)NC3CCCC3)no2)cc1	-2
Cc1ccc(N2CCN(C(=O)c3cc(COc4c(C)cccc4C)on3)CC2)c(C)c1	1
CN(CCCn1ccc(N)nc1=O)Cc1ccco1	17*	HuH7 TTR inh=-9;TTR up confirm=0
O=C(CSCc1ccc(C(=O)O)cc1)Nc1ccc2ccccc2c1	1
CCC(C)N1C(=O)c2ccccc2C1C(=O)NC1CCCCCC1 (centres undefined)	15*	HuH7 TTR inh=-24;TTR up confirm=0
Cc1ccc(CN2CC=CCS2(=O)=O)cc1	-1
CC(C)n1nnnc1C1(C)CN(S(C)(=O)=O)CC(=O)N1Cc1cccc(C(F)(F)F)c1 (centres undefined)	-1
O=C(NCc1ccc(OC(F)(F)F)cc1)c1cc(-c2ccccc2)nn1CC1CC(c2cccnc2)=NO1 (centres undefined)	0
Cc1ccc(OCc2nnc(SCC(=O)O)n2-c2ccccc2)cc1	1
Cc1cccc(Cn2cc(COC(=O)N3CCOCC3)nn2)c1	-1
COc1ccc2oc(=O)c(-c3nnc(N)s3)cc2c1	10*	HuH7 TTR inh=-10;TTR up confirm=2
Cc1cc(CN2C(=O)c3ccccc3C2=O)on1	15*	HuH7 TTR inh=-7;TTR up confirm=0
COc1cc(NC(=O)c2[nH]c(C)c(C(C)=O)c2C)c(OC)cc1Cl	0
O=C(c1ccoc1)N1CCN(c2cc(-c3ccco3)nc3cc(-c4ccco4)nn23)CC1	-2
SMILES	TTR transcr act	others
Cc1[nH]c2c(ccc3cccnc32)c1C	12*	HuH7 TTR inh=-28;TTR up confirm=-1
c1ccc(-c2nc3ccccn3c2-c2ccccc2)cc1	-1
C=CCn1c(=O)c2c(nc3n2CC(C)CN3Cc2ccccc2)n(C)c1=O (centres undefined)	11*	HuH7 TTR inh=16*;TTR up confirm=-1
c1coc(CSc2ncnc3c2oc2ccccc23)c1	1
Cc1cccc(C(=O)NCCc2n[nH]c(=S)n2C)c1	0
Cc1ccc(-c2nc3ncccn3c2NC(=O)c2ccccc2)cc1	0
CCOC(=O)[C@@]12CCC3=C1N(CCC3)C(=O)[C@H](CC(=O)NCCCOC)C2	0
Cc1ccc(C(=O)NCCNC(=O)c2ccc(C)nc2)cc1	1
CSc1ccccc1NC(=O)COC(=O)CCC(=O)c1ccc(F)cc1	-1
COCCN(C(=O)c1ccc(N(C)S(=O)(=O)c2ccc(C)cc2)cc1)c1c(N)n(CC(C)C)c(=O)[nH]c1=O	9.8*	HuH7 TTR inh=5;TTR up confirm=0
CC1CN(C(=O)c2ccc(COc3ccccc3Br)o2)CC(C)O1 (centres undefined)	69*	HuH7 TTR inh=-9;TTR up confirm=0
CCN1CCN(S(=O)(=O)c2ccc3c(c2)NC(=O)CS3)CC1	2
